Experimental findings from PubChem BioAssay AID1347417 (National Center for Advancing Translational Sciences (NCATS), 2020) are described below.

The whole screen tested about 120,000 compounds, of which about 5,300 (4.4%) were called active. Another 22% or so got no clear call; they are omitted. Calls follow the shape of the dose curve; as a rule, active = well fitted inhibition curve with a large enough effect; inconclusive = small, poorly fitted or top-dose-only effect; inactive = no such curve, though single readings can be large or run the other way. The list comes from a sample in which actives are over-represented; it also holds similar structures and randomly drawn compounds. Where a call stands in place of a potency, no number is given.
Potency is read from the fitted curve at half-maximal effect.

The assay can be described thus: qHTS Primary assay for Inhibitors of Plasmodium falciparum Dd2 growth in vitro. Also: nearly all actives have a fitted effect of over 65% in size. Conditions: P. falciparum Dd2 growth, SYBR Green, 72 h; series mostly up to 28.9 µM. In outline:
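Infected erythrocytes (Dd2, 0.3% parasitemia, 2.5% hematocrit final) are added to compound in RPMI-1640/Albumax II medium, grown 72 h at 37C in low oxygen, then lysed with saponin/Triton-X containing SYBR Green and read by fluorescence.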
Background: qHTS replaces the single test concentration by a dilution series.
For `COCCN1C(=O)c2ccccc2C(C(=O)NC2CCCCCC2)C12CCCCC2` (stereo unspecified), the Potency result was “inactive”.

As to `COc1cc(OC)c(NC(=O)Cn2ccn3nc(-c4ccccc4)c(CO)c3c2=O)cc1Cl`, the Potency entry was “inactive”.

Turning to `Cc1cc(N2CCN(c3cccc(C(F)(F)F)c3)CC2)n2nc(-c3ccccc3)nc2n1`, the Potency result is “inactive”.

In the case of `CCNc1ncc(CN2CCN(c3cccc(C(F)(F)F)c3)CC2)cn1`, the Potency is 11.2 µM (active).

Turning to `CC(C)(C)C(=O)N1CC[C@@H](CC(=O)O)[C@@H](CCN2CCN(c3cccc(C(F)(F)F)c3)CC2)C1`, the Potency result is “inactive”.

In the case of `N#Cc1ccc(OCC2CN(Cc3c[nH]c4ccccc34)C(=O)c3c(ccnc3-c3ccc(OCC(=O)O)cc3)O2)cc1` (stereo unspecified), the Potency result is “inactive”.

For the molecule `COc1ccccc1OC1(C(=O)O)CCN(C(=O)CC2CC2)CC1`, the Potency entry was “inactive”.

With `CN(C)c1ccc(C(=O)N[C@H]2C[C@H]3C(=O)NC[C@@H](CCC(=O)N4CCCCC4)N3C2)cc1`, the Potency entry is “inactive”.

`Cn1nc2c(c1NC(=O)Cn1nc3c(cc1=O)CCCC3)CSC2`: the Potency result was “inactive”.

In the case of `O=C(CCc1ccccc1)Nc1ccc([C@@H](O)[C@H]2COCC(=O)N2Cc2ccccc2F)cc1`, the Potency was 11.2 µM (active).

In the case of `CCN1C(=O)COC[C@@H]1C(O)c1ccc(NC(=O)Cc2ccc(OC)cc2)cc1` (stereo partly specified), the Potency result was “inactive”.

On to `CCOCCN1C(=O)COC[C@@H]1[C@H](O)c1ccc(NC(=O)c2cnccn2)cc1`, for which the Potency entry is “inactive”.

`O=C(Nc1ccc([C@@H](O)[C@H]2COCC(=O)N2CCCc2ccccc2)cc1)C1CC1`: the Potency entry was “inactive”.

With `Cc1ccc(C(=O)Nc2ccc(C(O)[C@H]3COCC(=O)N3Cc3ccccc3F)cc2)cc1` (stereo partly specified), the Potency result is “inactive”.

For `COCC(=O)Nc1ccc([C@@H](O)[C@H]2COCC(=O)N2Cc2ccc(C(F)(F)F)cc2)cc1`, the Potency is 12.6 µM (active).

Take `Cc1ccc(Cl)cc1NC(=O)CN1C(=O)NC2(CCC(C)CC2)C1=O` (stereo unspecified): the Potency result is “inactive”.

As for `Cc1ccc(CN2CCCOCCNC(=O)CC2)o1`, the Potency result was “inactive”.

`CCn1cc(CN2CC[C@H]3C(=O)NCCCCCCN(Cc4ccncc4)[C@@H]3C2)c(C)n1`: the Potency result was “inactive”.

As for `O=C(NCc1ccccc1)N1CCN2C(=O)NC[C@H]2C1`, the Potency entry is “inactive”.

With `O=C(NC1CCCCCC1)c1ccc2c(c1)CC(=O)N2Cc1cccc(F)c1`, the Potency entry was “inactive”.

On to `CCOc1ccc(OCC)c(Nc2nc3ccccc3n3nnnc23)c1`, for which the Potency result was “inactive”.

`CCOc1ccc(CNC(=O)c2cccc(Nc3nc4ccccc4n4nnnc34)c2)cc1OC`: the Potency was 11.2 µM (active).

Take `CCOc1ccc(CNC(=O)c2ccc3nc(CC)c(CC)nc3c2)cc1OC`: the Potency result is “inactive”.

For the molecule `CC(=O)NCC1Cn2cccc2CN1Cc1ccccc1` (stereo unspecified), the Potency result was “inactive”.

Take `O=C(c1cccc(-n2cnnc2)c1)N(Cc1ccsc1)CC1CCCO1` (stereo unspecified): the Potency entry was “inactive”.

For `CC(C)c1ccc(C2CC(=O)N3CN(C4CCCCC4)CSC3=C2C#N)cc1` (stereo unspecified), the Potency was 11.2 µM (active).

For `CCn1nccc1C(=O)N1CCCC(c2nc(-c3cccnc3)no2)CCNC(=O)CC1` (stereo unspecified), the Potency entry was “inactive”.

As to `O=C(c1cc(F)ccc1F)N1CCCCCC1c1nnc(-c2ccccc2)o1` (stereo unspecified), the Potency result was “inactive”.

For `Cc1cc(CN(C)C(=O)c2cc(COc3ccc(F)cc3F)on2)on1`, the Potency entry is “inactive”.

In the case of `CCCNc1cc(N2CCC(CCC(=O)Nc3ccc(C)cc3)CC2)ncn1`, the Potency was 12.6 µM (active).

For `CCNc1cc(N2CCC(CCC(=O)N3CCc4ccccc4C3)CC2)ncn1`, the Potency result was “inactive”.

Turning to `CCCNC(=O)CCC1CCN(C(=O)c2ccc(C)cc2)CC1`, the Potency result was “inactive”.

`CCOc1ccccc1C(=O)N[C@@H]1CN(c2ncccn2)C[C@H]1CO`: the Potency result is “inactive”.

For the molecule `CC(=O)N1CCC(C(=O)NCC(=O)N2CCCCCCNC(=O)CC2c2ccccc2)CC1` (stereo unspecified), the Potency result is “inactive”.

As for `Cc1nn2c(c1-c1ccccc1Oc1ccccc1)N(C(=O)C(C)C)CCC2`, the Potency was 10 µM (active).

In the case of `Cc1nn2c(c1-c1ccccc1N1CCCC1)N(C(=O)c1ccc(Oc3ccccc3)cc1)CCC2`, the Potency entry is “inactive”.

Take `Cc1nn2c(c1-c1ccnn1C(C)C)N(C(=O)c1ccc(Oc3ccccc3)cc1)CCC2`: the Potency result was “inactive”.

Consider `c1ccc(-c2nnc(CN3CCN(c4cnccn4)CC3)o2)cc1`, for which the Potency result was “inactive”.

Consider `COc1cc(Nc2nc(-c3ccc(OC)c(OC)c3)nc3ccccc23)cc(OC)c1`, for which the Potency is 8.91 µM (active).

With `COc1ccc(CCNc2nc(-c3ccc(F)cc3)cc(C(F)(F)F)n2)cc1OC`, the Potency entry was “inactive”.

Take `COc1ccc(Nc2ncc(C(=O)Nc3cc(C)ccc3OC)c3ccccc23)cc1`: the Potency entry was “inactive”.

Turning to `COc1ccc(OCc2nc(C)c(CCO)c(=O)n2CC(=O)Nc2ccccc2C)cc1`, the Potency entry is “inactive”.

Regarding `CCC(C)NC(=O)CN1CN(c2ccccc2)C2(CCN(C(=O)c3ccccc3OC)CC2)C1=O` (stereo unspecified), the Potency result is “inactive”.

Turning to `O=C(NC1CC(=O)N(Cc2ccccc2C(F)(F)F)C1)c1ccc[n+]([O-])c1` (stereo unspecified), the Potency result was “inactive”.

Regarding `O=C(c1cn2ccsc2n1)N1CCn2nc(C(O)c3ccccc3)cc2C1` (stereo unspecified), the Potency entry is “inactive”.

Consider `COC[C@@H]1CN(C(=O)c2cc(C)oc2C)C[C@H]1c1nc(C2CC2)no1`, for which the Potency result was “inactive”.

With `NS(=O)(=O)c1ccc2nc(NC(=O)COc3ccccc3)sc2c1`, the Potency entry was “inactive”.

For `Cc1cc2nc(NC(=O)c3ccc(S(=O)(=O)N4CCOCC4)cc3)sc2cc1C`, the Potency result was “inactive”.

On to `CN(C)c1cccc(C(=O)Nc2nc3ccc(S(=O)(=O)NC(C)(C)C)cc3s2)c1`, for which the Potency is 11.2 µM (active).

Turning to `CCOCCOC1CCN(C(=O)Cc2cccc(OC)c2)CC1`, the Potency result is “inactive”.

As to `CS(=O)(=O)N1CCC(OC2CCN(C(=O)c3cccc(Cl)c3)CC2)CC1`, the Potency result is “inactive”.

Consider `Cc1ccc(NC(=O)N2CCC(OC3CCN(S(C)(=O)=O)CC3)CC2)cc1F`, for which the Potency was 0.447 µM (active).

With `Cc1cccc(C)c1NC(=O)N1CCC(OC2CCN(S(C)(=O)=O)CC2)CC1`, the Potency result is “inactive”.

`NC(=O)c1ccc(NC(=O)C2CC(=O)N(c3n[nH]c4cccc(F)c34)C2)cc1` (stereo unspecified): the Potency entry was “inactive”.

Regarding `COC(=O)c1cccc(NC(=O)N2CCC3(CCC(=O)N(Cc4ccccc4)CC3)CC2)c1`, the Potency entry is “inactive”.

On to `CCOC(=O)c1ccc(NC(=O)C2CC(=O)N(c3ccc(C(C)C)cc3)C2)cc1` (stereo unspecified), for which the Potency result was “inactive”.

For the molecule `CCOC(=O)c1ccc(N2C(=O)c3[nH]nc(-c4ccccc4)c3C2c2ccc(C(C)C)cc2)cc1` (stereo unspecified), the Potency is 7.94 µM (active).

On to `CCOC(=O)c1ccc(N2C(=O)c3n[nH]c(C)c3C2c2ccc(O)c(OC)c2)cc1` (stereo unspecified), for which the Potency result is “inactive”.

For the molecule `Nc1nc2c(s1)C(c1ccccc1)CC(=O)N2` (stereo unspecified), the Potency result was “inactive”.

For `Cc1cccc(-c2cccc(CN)c2)c1`, the Potency was 11.2 µM (active).

Regarding `NCc1ccc(-c2cncnc2)cc1`, the Potency entry was “inactive”.
